From PubChem BioAssay (NCATS)
Inconclusive results are not listed. Where a call stands in place of a potency, no number is given. Active and inactive are the calls of the source. Calls come from the whole dose curve; as a rule, active = well fitted curve in the direction sought with a large enough effect; inconclusive = small, poorly fitted or top-dose-only effect, or another doubt; inactive = no such curve, though single readings can be large; an effect the other way counts as inactive or inconclusive.

What was measured:
[1] = qHTS to identify inhibitors of the type 1 interferon - major histocompatibility complex class I in skeletal muscle: primary screen against the NCATS LOPAC collection (AID 1347405);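 note: lytic HiBiT luminescence reporting HLA-B protein level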
Summary of the method: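 After 24 h at 37 C with compounds (7-point, 1:4.3 dilutions, 46 uM top final) plus 4 ng/ml IFN-beta, luminescence from lytic HiBiT detection was measured. HLA-B*08:01 in C25cl48 myoblasts carried an endogenous C-terminal HiBiT tag; medium lacked dexamethasone.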

[2] = qHTS to identify inhibitors of the type 1 interferon - major histocompatibility complex class I in skeletal muscle: primary screen against the NCATS Pharmaceutical Collection (AID 1347407);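 note: luminescence of HiBiT knocked into endogenous HLA-B as interferon-induced MHC class I level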; note: potency is the fitted concentration of half-maximal effect
Summary of the method: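 Compounds […] were added to CRISPR-engineered HLA-B-HiBiT C25cl48 human myoblasts with 4.0 ng/ml IFN-beta. After 24 hrs at 37 C, cells were lysed and HiBiT luminescence measured.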

[3] = biological target: Protein phosphatase 1D (Homo sapiens) (UniProt O15297); assay: RapidFire Mass Spectrometry qHTS Assay for Modulators of WT P53-Induced Phosphatase 1 (WIP1) (AID 1347424); note: series mostly up to about 63 µM
Summary of the method: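 RapidFire MS readout of dephosphorylated VEPPL-S-QETFS product, with 1 uM isotope-labelled peptide standard. Reaction: 10 nM WIP1, 2 uM phosphopeptide substrate, 5 min, room temperature, after 1 h compound preincubation; stopped with 0.5% formic acid.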

[4] = biological target: Protein phosphatase 1D (Homo sapiens) (UniProt O15297); assay: Rhodamine-PBP qHTS Assay for Modulators of WT P53-Induced Phosphatase 1 (WIP1) (AID 1347425)
Summary of the method: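 5 nM WIP1 + 10 uM Rh-PBP, 50 mM Tris pH 7.5, 30 mM MgCl2, 1 mM TCEP, 0.1 mM EGTA, BSA; cpds pinned, 1 hr RT; + 10 uM phosphopeptide; fluorescence 1-min reads x 11 min; delta = f1 - f0.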

[5] = Validation qHTS assay for inhibitors of Activation Induced Cytidine Deaminase (AID): UDG Counterscreen signal (AID 1347427); note: potency is the fitted concentration of half-maximal effect
Summary of the method: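 Fluorescence at 560 nm excitation, 665 nm emission reports UDG signal after 250 mM NaOH (2x) addition and 30 min. Enzymes (AID 1 uM, UDG 2 U/mL, at 4/3x) preincubated 10 min with compound, then 4 h with 4x 250 nM DJC20/DJC23 substrate at room temperature.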

[6] = qHTS to identify inhibitors of the type 1 interferon - major histocompatibility complex class I in skeletal muscle: primary screen against the NCATS Mechanism Interrogation Plate v5.0 (MIPE) Libary (AID 1347411); note: nearly all actives have a fitted effect of over 65% in size; note: potency is the fitted concentration of half-maximal effect
Summary of the method: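 Luminescence from CRISPR HiBit-tagged endogenous HLA-B in human myoblasts reported MHC class I level after 24 h of IFN-beta (4 ng/ml) plus compound. Compounds ran as 11-point 1:3 series, top 46 uM final.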

[7] = qHTS for inhibitors of adenylyl cyclases using a fission yeast platform: a pilot screen against the NCATS LOPAC library (AID 1347410)
Summary of the method: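 GFP from fbp1-GFP reporter, read by Acumen laser cytometry, indicates AC inhibition in fission yeast expressing AC9, GNAS and PDE4D2. Cells grown 18 h in the dark at 30C with compounds, final up to 57 uM.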

Protein phosphatase 1D (Homo sapiens), sequence (O15297 whole entry, looked up): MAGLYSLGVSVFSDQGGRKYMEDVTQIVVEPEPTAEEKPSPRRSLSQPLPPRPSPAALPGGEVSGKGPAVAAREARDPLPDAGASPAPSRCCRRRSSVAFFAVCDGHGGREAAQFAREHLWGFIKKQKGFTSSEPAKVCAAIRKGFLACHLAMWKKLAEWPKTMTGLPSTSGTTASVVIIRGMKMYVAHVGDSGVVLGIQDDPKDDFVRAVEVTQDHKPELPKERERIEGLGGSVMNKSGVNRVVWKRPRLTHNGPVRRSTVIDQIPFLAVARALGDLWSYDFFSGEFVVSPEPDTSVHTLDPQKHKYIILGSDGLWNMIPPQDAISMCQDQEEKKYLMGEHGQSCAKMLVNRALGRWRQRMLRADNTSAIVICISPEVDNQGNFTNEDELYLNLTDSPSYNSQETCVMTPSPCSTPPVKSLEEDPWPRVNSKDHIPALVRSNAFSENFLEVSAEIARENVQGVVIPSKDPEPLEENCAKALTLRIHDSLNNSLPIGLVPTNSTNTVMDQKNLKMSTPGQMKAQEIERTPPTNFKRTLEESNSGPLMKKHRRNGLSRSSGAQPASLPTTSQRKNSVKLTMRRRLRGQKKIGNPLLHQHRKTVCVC

SMILES | Potency [1] | Potency [2] | Potency [3] | outcome [4] | Potency [5] | Potency [6] | outcome [7]
Clc1ccc(C(c2ccccc2Cl)C(Cl)Cl)cc1 (stereo not given) | inactive | inactive | inactive | inactive | inactive |  | 
C[C@H]1c2cccc(O)c2C(O)=C2C(=O)[C@]3(O)C(O)=C(C(N)=O)C(=O)[C@@H](N(C)C)[C@@H]3[C@@H](O)[C@@H]21 | inactive | inactive | inactive | inactive | inactive | inactive | 
Cc1cn([C@H]2C=C[C@@H](CO)O2)c(=O)[nH]c1=O | inactive | inactive | inactive | inactive | inactive |  | 
Nc1c2c(nc3ccccc13)CCCC2 | inactive | inactive | inactive | inactive | inactive | inactive | inactive
CC12CC3CC(C)(C1)CC(N)(C3)C2 |  | inactive | inactive | inactive | inactive | inactive | inactive
OCCN1CCN(CCCN2c3ccccc3Sc3ccc(C(F)(F)F)cc32)CC1 |  | inactive | inactive | inactive | inactive |  | inactive
C[C@@H]1CC(=O)NN=C1c1ccc(NN=C(C#N)C#N)cc1 |  | inactive | inactive |  |  | 18.6 µM (active) | 
CN(Cc1cnc2nc(N)nc(N)c2n1)c1ccc(C(=O)N[C@@H](CCC(=O)O)C(=O)O)cc1 |  | inactive | inactive | inactive | inactive | inactive | inactive
CS(=O)(=O)Nc1ccc([N+](=O)[O-])cc1Oc1ccccc1 |  | inactive | inactive | inactive | inactive |  | inactive
CN(C)CCOC(c1ccccc1)c1ccccc1 |  | inactive | inactive | inactive | inactive | inactive | inactive
CC1(CN2CCC(n3c(=O)[nH]c4ccccc43)CC2)OCc2ccccc2-n2cccc21 (stereo not given) |  | inactive | inactive | inactive |  | inactive | 
Nc1ccn([C@H]2CC[C@@H](CO)O2)c(=O)n1 |  | inactive | inactive | inactive | inactive |  | inactive
CC(C)NCC(O)c1ccc(O)c(O)c1 (stereo not given) |  | inactive | inactive | inactive | inactive | inactive | inactive
CC#C[C@]1(O)CC[C@H]2[C@@H]3CCC4=CC(=O)CCC4=C3[C@@H](c3ccc(N(C)C)cc3)C[C@@]21C |  | inactive | inactive | inactive | inactive | inactive | inactive
CN1CCN(C2=Nc3cc(Cl)ccc3Nc3ccccc32)CC1 |  | inactive | inactive | inactive | inactive | inactive | inactive
CC(C)(Oc1ccc(C2CC2(Cl)Cl)cc1)C(=O)O (stereo not given) |  | inactive | inactive | inactive | inactive | inactive | 
O=C1c2c(O)ccc(O)c2C(=O)c2c(NCCNCCO)ccc(NCCNCCO)c21 |  | 11.8 µM (active) | inactive | inactive | 31.6 µM (active) | 0.93 µM (active) | inactive

SMILES | Potency [1] | Potency [2] | Potency [3] | outcome [4] | Potency [5] | Potency [6] | outcome [7]
Cc1cc(C(C)(C)C)c(O)c(C)c1CC1=NCCN1 |  | inactive | inactive | inactive | inactive | inactive | inactive
COc1ccccc1N1CCN(CC(O)COc2cccc3ccccc23)CC1 (stereo not given) |  | inactive | inactive | inactive | inactive | inactive | inactive
CCOC(=O)c1ncn2c1CN(C)C(=O)c1cc(F)ccc1-2 |  | inactive | inactive | inactive | inactive | inactive | inactive
CN1CCN2c3ccccc3Cc3ccccc3C2C1 (stereo not given) |  | inactive | inactive | inactive | inactive |  | inactive
N[C@@H](Cc1c[nH]c2ccc(O)cc12)C(=O)O |  | inactive | inactive | inactive | inactive | inactive | inactive
CCc1cccc2c3c([nH]c12)C(CC)(CC(=O)O)OCC3 (stereo not given) |  | inactive | inactive | inactive | inactive |  | inactive
Cc1cc(C(C)(C)C)cc(C)c1CC1=NCCN1 |  | inactive | inactive | inactive | inactive | inactive | 
COc1cc2c(c(OC)c1OC)-c1ccc(OC)c(=O)cc1[C@@H](NC(C)=O)CC2 |  | inactive | inactive | inactive | inactive |  | inactive
O=C(CCCN1CCC(O)(c2ccc(Cl)cc2)CC1)c1ccc(F)cc1 |  | inactive | inactive | inactive | inactive |  | inactive
COc1ccccc1OCCNCC(O)COc1cccc2[nH]c3ccccc3c12 (stereo not given) |  | inactive | inactive | inactive | inactive |  | inactive
CCOC(=O)C(C)(C)Oc1ccc(Cl)cc1 |  | inactive | inactive | inactive | inactive | inactive | inactive
CC(CCc1ccc(O)cc1)NCCc1ccc(O)c(O)c1 (stereo not given) |  | inactive | inactive | inactive | inactive |  | inactive
CN(C)CCC=C1c2ccccc2C=Cc2ccccc21 |  | inactive | inactive | inactive | inactive | inactive | inactive
CC(C(=O)O)c1cccc(C(=O)c2ccccc2)c1 (stereo not given) |  | inactive | inactive | inactive | inactive | inactive | inactive
Nc1nc2c(ncn2COC(CO)CO)c(=O)[nH]1 |  | inactive | inactive | inactive |  | inactive | 
COc1nc(C)nc(Cl)c1NC1=NCCN1 |  | inactive | inactive | inactive | inactive | inactive | inactive
Cc1cnc(C(=O)NCCc2ccc(S(=O)(=O)NC(=O)NC3CCCCC3)cc2)cn1 |  | inactive | inactive | inactive | inactive | inactive | inactive
